Only some compounds are listed: those with a hit (about 12% of all), similar ones and a draw of the others.
BAZ2B block – qHTS Assay for Inhibitors of BAZ2B | AID 504333, 2011 | Potency, µM (highest dose often 114 µM), inactives show at the highest dose activity change, negative = inhibition, actives largely listed as inhibitors | hit rate 4.4% among 360,000 | Bromodomain adjacent to zinc finger domain protein 2B (Homo sapiens), Q9UIF8 | AlphaScreen BAZ2B-H3K14Ac peptide displacement; note: potency is the fitted concentration of half-maximal effect; % is set by controls: 0 for no effect and ±100 for the full control effect; nearly all actives have a fitted effect of over 60% in size
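Multi-concentration screen (max 110 uM) measuring displacement of acetylated histone H3 peptide from BAZ2B by AlphaScreen, using 50 nM protein, 50 nM peptide and 10 ug/mL streptavidin donor plus Ni-chelate acceptor beads.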
JMJD2A Tudor inh – qHTS Assay for Inhibitors of JMJD2A-Tudor Domain; hit rate 4.4% among 390,000; Potency, µM (titrated, usually from 114 µM), without a hit: at the highest dose activity change, negative = inhibition, most hits filed as inhibitors; AID 504339, 2011; AlphaScreen JMJD2A-Tudor / H3K4me3 peptide binding; note: potency is the fitted concentration of half-maximal effect; % is set by controls: 0 for no effect and ±100 for the full control effect; nearly all actives have a fitted effect of over 50% in size
PLK1 PBD block – qHTS for Inhibitors of PLK1-PDB (polo-like kinase 1 - polo-box domain): Primary Screen; Plk1 PBD binding of FITC phosphopeptide, fluorescence polarization; Potency, µM, inactives show max response, negative = inhibition, hits mostly inhibitors; hit rate 2.8% among 360,000; note: potency is the fitted concentration of half-maximal effect; series mostly up to about 57 µM; % is set by controls: 0 for no effect and ±100 for the full control effect; nearly all actives have a fitted effect of over 65% in size
G9a block – qHTS Assay for Inhibitors of Histone Lysine Methyltransferase G9a; Potency, µM (doses to about 102 µM), without a hit: at the top dose activity, negative = inhibition, most hits filed as inhibitors; AID 504332, 2011; Histone-lysine N-methyltransferase EHMT2 (Homo sapiens), Q96KQ7; G9a H3K9 monomethylation, AlphaScreen, 2 h; hit rate 8.8% among 350,000; note: potency is the fitted concentration of half-maximal effect; % is set by controls: 0 for no effect and ±100 for the full control effect; nearly all actives have a fitted effect of over 75% in size
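Using a bead-based AlphaScreen, monomethylated H3K9 product from 2 h room-temperature reactions (G9a 20 nM, peptide 500 nM, SAM 20 uM) was detected with 0.5 ug/mL rabbit anti-H3K9me1 antibody.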
HP1b binding inh – HTS for Inhibitors of HP1-beta Chromodomain Interactions with Methylated Histone Tails; Chromobox protein homolog 1 (Homo sapiens), P83916; Potency, µM (series often up to 114 µM), inactives show top-dose activity change, negative = inhibition, usual class: inhibitors; hit rate 0.56% among 390,000; AlphaScreen HP1-beta / biotin-H3K9me3 peptide binding; note: potency is the fitted concentration of half-maximal effect; nearly all actives have a fitted effect of over 70% in size
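AlphaScreen: HP1-beta (50 nM) preformed 30 min with biotin-H3(1-18)K9me3 peptide (50 nM) in PBS pH 7.4, 0.01% Tween-20. Compound added for 30 min at RT, then streptavidin donor/nickel chelate acceptor beads (10 ug/mL) for 30 min.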
PI5P4Ka inh – qHTS for Inhibitors of phosphatidylinositol 5-phosphate 4-kinase (PI5P4K). Phosphatidylinositol 5-phosphate 4-kinase type-2 alpha (Homo sapiens), P48426. PI5P4Kalpha enzyme, ADP-Glo luminescence, 60 min; active compounds read low. max response, %. hit rate 1.2% among 330,000. AID 652105, 2013; active = max response of -50% or lower; inconclusive = between -30% and -50%; inactive = -30% or higher; note: value at the top dose of about 77 µM; % is set by controls: 0 for no effect and ±100 for the full control effect
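Controls without substrate or without enzyme flank wells where PI5P4Kalpha converts substrate using 5 microM ATP (final). Incubation lasts 60 minutes at room temperature; ADP formed is read by ADP-Glo luminescence.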
Starred values were filed as active, the others as inactive; ? = inconclusive; . = no result shown; [ ] = dose if it differs, or a comment. Unless noted, calls come from the whole dose curve; as a rule, active = well fitted curve in the direction sought with a large enough effect; inconclusive = small, poorly fitted or top-dose-only effect, or another doubt; inactive = no such curve, though single readings can be large; an effect the other way counts as inactive or inconclusive.

SMILES	BAZ2B block	JMJD2A Tudor inh	PLK1 PBD block	G9a block	HP1b binding inh	PI5P4Ka inh
CCN(CC)S(=O)(=O)c1cccc(N=NC2=C(O)CCCC2=O)c1	?	-26.6%	-14.7%	?	22.8%	-13.4
COc1ccc(S(=O)(=O)Nc2cccc(-c3ccc4nncn4n3)c2)c(OC)c1	1.6%	2.7%	16.8µM*	11.2µM*	?	-3.8
CCc1cc[n+](/C(C(=S)Nc2cccc(C)c2)=C(/[O-])c2ccc(C)c([N+](=O)[O-])c2)cc1	?	-31.5%	-15.3%	39.8µM*	?	3.8
COc1ccccc1CCn1c(=O)c(-c2cc(F)cc(F)c2)nc2cncnc21	.	.	.	-1.2%[12.7 µM]	.	.
COc1ccc(Cc2nnc(Cl)c3ccccc23)cc1OC	-34.8%	-10.0%	-5.4%	50.1µM*	10.1%	9.7
COc1cccc(CN2CCSCC2)c1OC	79.4µM*	20µM*	-11.3%	.	?	-2.6
C=CCNC(=S)/C(=C(\[O-])c1ccc(Cl)cc1)[n+]1ccccc1	-16.7%	-13.1%	-21.6%	.	30.4%	-23.1
C=CCOc1ccc(/C=C2\SC(=S)N(C(C(=O)O)c3ccccc3)C2=O)cc1 (stereo not drawn)	?	?	29.9µM*	?	-20.8%	10.8
O=C(Cc1cccc(NC(=O)C2CCCN(C(=O)CCc3ccccc3)C2)c1)Nc1ccc(C(=O)N2CCCCC2)cc1 (stereo not drawn)	.	-12.9%	-6.2%	.	38.3%	-8.1
COC(=O)c1sc(N2C(=O)c3oc4ccc(C)cc4c(=O)c3C2c2ccc(OC)cc2)nc1C (stereo not drawn)	-1.5%	5.5%	.	3.7%[59 µM]	39.1%	.
c1ccc2c(COn3nnc4ccccc43)cccc2c1	?	73.4%	-6.8%	70.2%	80.2%	.
Cc1ccc(S(=O)(=O)N2[C@@H](c3ccc(Br)cc3)C(C(=O)O)=C[C@H]2C(C)(C)C)cc1	.	-19.6%	-26.4%	.	13.0%	-4.3
COc1cc(-c2noc(-c3cccc(Cl)c3)n2)cc(OC)c1OC	32.5%	2.1%	2.6%	27.5%[59 µM]	31.2%	-3.6
Cc1ccc(NC(=O)Cn2cc3c(n2)CCCC3)c(Cl)c1	2.6%	1.7%	.	8.6%[59 µM]	35.4%	.
CCOc1ccc(N2C(=O)C(CC(=O)Nc3ccc(F)cc3)N(Cc3ccccn3)C2=S)cc1 (stereo not drawn)	?	-10.0%	-5.4%	7.5%[59 µM]	36.1%	-20.0
CN(C)c1ccc(C(CNC(=O)COc2ccc(Cl)cc2)N2CCCC2)cc1 (stereo not drawn)	35.5µM*	2.7%	3.9%	50.1µM*	30.9%	4.3
COc1ccc(Br)cc1C(=O)NC(=S)Nc1ccc(CN2CCOCC2)cc1	25.1µM*	?	-13.3%	-8.4%[0.0925 µM]	-1.3%	12.9
Cn1c(N)c(C(=O)COC(=O)Cc2cccs2)c(=O)n(C)c1=O	.	-10.4%	5.2%	.	16.4%	4.9
Cc1ccc(C(=O)N2Cc3ccccc3CC2C(=O)O)cc1 (stereo not drawn)	-26.2%	?	-6.5%	35.5µM*	25.1%	.
COc1ncnc2c1ncn2CCCNC1CCN(Cc2ccccc2)CC1	.	.	-0.5%	.	.	-2.1
CCn1c(C)nc2cc(C(=O)N/N=C/c3cccc(O)c3O)ccc21	79.4µM*	79.4µM*	0.5%	-31.5%	31.1%	-1.0
CC(C)n1c(SCCCc2ccccc2)nc2c1c(=O)[nH]c(=O)n2C	1.2%	-2.1%	9.47µM*	35.5µM*	-9.6%	-4.9
COCCn1nnnc1C(c1ccc(OC)cc1OC)N1CCN(c2ccccc2F)CC1 (stereo not drawn)	?	-17.6%	-1.6%	56.2µM*	21.4%	0.2
